From PubChem BioAssay (NCI)
About 83,000 compounds went through this panel and 20% of them were active in at least one assay; those are over-represented in the sample as a whole.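 Single-concentration screen, 48 h exposure, 96-well plates. Endpoint: percent growth. Below 10 = active.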 Calls of active or inactive are those of the source.

Tests used:
Assay in all cases: NCI-60 one-dose screen, 48 h (100 = growth as untreated, 0 = no growth, -100 = all killed)
Conditions in all cases: 10 µM unless noted
SN12C renal = test system: SN12C renal
UO-31 renal = test system: UO-31 renal
TK-10 renal = test system: TK-10 renal
ACHN renal = test system: ACHN renal
CAKI-1 renal = test system: CAKI-1 renal
A498 renal = test system: A498 renal
CCRF-CEM leukemia = test system: CCRF-CEM leukemia
MOLT-4 leukemia = test system: MOLT-4 leukemia
SR leukemia = test system: SR leukemia

Measured: growth

CCOC(=O)c1cc2c(n1Cc1cc(OC)c(OC)c(OC)c1)-c1oncc1CCC2
inactive: SN12C renal 32.1% | UO-31 renal 38.3% | TK-10 renal 85.2% | ACHN renal 33.8% | CAKI-1 renal 43.7%
active: A498 renal -22.9% | CCRF-CEM leukemia 5.78% | MOLT-4 leukemia 7.85% | SR leukemia 2.12%

COC(=O)C1(C)COP(=O)(Nc2ccc(OC)cc2)OC1 (stereo not given)
inactive: SN12C renal 102% | UO-31 renal 82.7% | TK-10 renal 108% | ACHN renal 104% | CAKI-1 renal 99.2% | A498 renal 101% | CCRF-CEM leukemia 102% | MOLT-4 leukemia 99.2% | SR leukemia 93.2%

O=C1OC(c2ccccc2)(c2ccccc2)c2ccsc21
inactive: SN12C renal 98.8% | UO-31 renal 88.6% | TK-10 renal 101% | ACHN renal 97.9% | CAKI-1 renal 101% | A498 renal 96.6% | CCRF-CEM leukemia 89.2% | MOLT-4 leukemia 76% | SR leukemia 84.5%

O=C(CSc1ccc2nnc(-c3cccc(F)c3)n2n1)Nc1ccc2c(c1)OCO2
inactive: SN12C renal 80.5% | UO-31 renal 70.4% | TK-10 renal 112% | ACHN renal 87.9% | CAKI-1 renal 84.1% | A498 renal 104% | CCRF-CEM leukemia 32.5% | MOLT-4 leukemia 62.1% | SR leukemia 56.3%

N#Cc1c(N)nc2c(c1N)C(c1ccc(F)cc1)c1ccc(N)cc1O2 (stereo not given)
inactive: SN12C renal 104% | UO-31 renal 105% | TK-10 renal 116% | ACHN renal 102% | CAKI-1 renal 91.3% | A498 renal 58.4% | CCRF-CEM leukemia 99.9% | MOLT-4 leukemia 96.4% | SR leukemia 93%

CCOc1cccc(/C=N\Nc2nc(=O)cc(C(=O)OC)s2)c1O
inactive: SN12C renal 59.1% | UO-31 renal 49.7% | TK-10 renal 107% | ACHN renal 68.8% | CAKI-1 renal 65.9% | A498 renal 87.2% | CCRF-CEM leukemia 38.4% | MOLT-4 leukemia 53.6% | SR leukemia 50.7%

O=C(Nc1ccc(N2CCNCC2)cn1)c1[nH]ncc1Nc1ncnc2sccc12
inactive: SN12C renal 66.9% | UO-31 renal 76.1% | TK-10 renal 87.1% | ACHN renal 60.2% | CAKI-1 renal 54.1% | A498 renal 80.7%
active: CCRF-CEM leukemia 5.54% | MOLT-4 leukemia 2.22% | SR leukemia -5.97%

COc1ccc(-c2nc(N3CCN(C(=O)C4CCCCC4)CC3)c3c4c(sc3n2)CCCC4)cc1
active: UO-31 renal -7.01% | TK-10 renal -40.1% | CAKI-1 renal -12.1% | CCRF-CEM leukemia 5.79% | MOLT-4 leukemia 1.83% | SR leukemia -33.2%
inactive: SN12C renal 77.2% | ACHN renal 33.5% | A498 renal 57.1%

Cc1ccc(NC2=CC(=O)C(=O)c3ccccc32)c(C)c1
inactive: SN12C renal 44.1% | UO-31 renal 71.2% | TK-10 renal 80.8% | ACHN renal 15.9% | CAKI-1 renal 82.7% | A498 renal 109% | CCRF-CEM leukemia 43.7% | MOLT-4 leukemia 36.9% | SR leukemia 56.4%

O=C(N/N=C/c1ccccc1Cl)C(=O)Nc1cccc(C(F)(F)F)c1
inactive: SN12C renal 92.7% | UO-31 renal 90.8% | TK-10 renal 83.7% | ACHN renal 76% | CAKI-1 renal 97.6% | A498 renal 89.3% | CCRF-CEM leukemia 100% | MOLT-4 leukemia 92.1% | SR leukemia 65.1%

O=C(O)CCC(=O)c1ccc(C2CCCCCC2)cc1
inactive: SN12C renal 99.5% | UO-31 renal 80.4% | TK-10 renal 99.1% | ACHN renal 97.1% | CAKI-1 renal 97.4% | A498 renal 89.2% | CCRF-CEM leukemia 101% | MOLT-4 leukemia 87.3% | SR leukemia 93.8%

FC(F)(F)c1cccc(Nc2nc3ccccc3nc2Nc2cccc(C(F)(F)F)c2)c1
active: UO-31 renal -74.7% | TK-10 renal -50.1% | ACHN renal -21.5% | CAKI-1 renal -1.66% | CCRF-CEM leukemia -2.8% | MOLT-4 leukemia -11.2% | SR leukemia -29.4%
inactive: SN12C renal 32.3% | A498 renal 54%

CCOC(=O)c1cc2c(n1Cc1ccccc1OC)-c1oncc1CCC2
active: A498 renal -2.62% | CCRF-CEM leukemia 8.18% | SR leukemia 4.65%
inactive: SN12C renal 53.3% | UO-31 renal 45.2% | TK-10 renal 59.4% | ACHN renal 53.4% | CAKI-1 renal 35.8% | MOLT-4 leukemia 28.4%

CCOc1ccc2nc(C)cc(Nc3ccc(Br)cc3)c2c1
inactive: SN12C renal 98.5% | UO-31 renal 92.1% | TK-10 renal 119% | ACHN renal 99.6% | CAKI-1 renal 97% | A498 renal 79.1% | CCRF-CEM leukemia 90.3% | MOLT-4 leukemia 88.6% | SR leukemia 86.4%

NCCOc1ccccc1/C=C1\c2ccccc2-c2ccc([N+](=O)[O-])cc21
active: SN12C renal -17.9% | UO-31 renal -7% | TK-10 renal -1.56% | ACHN renal -73.6% | CAKI-1 renal 1.27% | CCRF-CEM leukemia 0.81% | MOLT-4 leukemia -14.1% | SR leukemia -23.7%
inactive: A498 renal 25.1%

O=C(Nc1ccc(-c2nc3cc4ccccc4cc3[nH]2)cc1)c1cccc(Br)c1
inactive: SN12C renal 44.6% | UO-31 renal 13.1% | TK-10 renal 51.8% | ACHN renal 35.1% | CAKI-1 renal 18.2% | A498 renal 68.5% | CCRF-CEM leukemia 77% | MOLT-4 leukemia 85.4% | SR leukemia 76.4%

COc1ccc(CCN2C(=O)/C(=C/c3ccc(C4Oc5ccccc5C5CC(c6cccc(OC)c6)=NN54)cc3)SC2=S)cc1 (stereo not given)
inactive: SN12C renal 101% | UO-31 renal 82% | TK-10 renal 103% | ACHN renal 98.3% | CAKI-1 renal 95.7% | A498 renal 106% | CCRF-CEM leukemia 98.8% | MOLT-4 leukemia 104% | SR leukemia 115%

CCOC(=O)c1cnc2ccc(Cl)cc2c1NCCCN(C)C
active: UO-31 renal -22.8% | CAKI-1 renal -4.21% | CCRF-CEM leukemia -4.96% | MOLT-4 leukemia -5.58% | SR leukemia -5.95%
inactive: SN12C renal 18.1% | TK-10 renal 33.8% | ACHN renal 18.3% | A498 renal 31%

COc1cc2cc3c(=O)n4c(cc5cc(OC)ncc54)c(=O)n3c2cn1
inactive: SN12C renal 98.6% | UO-31 renal 88.8% | TK-10 renal 107% | ACHN renal 110% | CAKI-1 renal 98.4% | A498 renal 104% | CCRF-CEM leukemia 91.9% | MOLT-4 leukemia 99.2% | SR leukemia 98%

COc1ccc(C2Nc3ncnc(N)c3N=C3c4ccccc4C(=O)C32)cc1 (stereo not given)
active: SR leukemia 9.71%
inactive: SN12C renal 140% | UO-31 renal 67% | TK-10 renal 123% | ACHN renal 92.4% | CAKI-1 renal 80.1% | A498 renal 99.2% | CCRF-CEM leukemia 97.9% | MOLT-4 leukemia 57.9%

CN=c1ccc2nc3ccc(N)cc3sc-2c1
active: MOLT-4 leukemia 1.3%
inactive: SN12C renal 17% | UO-31 renal 60.7% | TK-10 renal 49.4% | ACHN renal 42.2% | CAKI-1 renal 28.2% | A498 renal 79.9% | CCRF-CEM leukemia 21.5% | SR leukemia 38%

COc1ccc(-c2cn3c(C(=O)Nc4ccccc4Cl)c(-c4ccccc4)c4c3n2CCCC4)cc1
inactive: SN12C renal 82.7% | UO-31 renal 62.8% | TK-10 renal 72.2% | ACHN renal 80.9% | CAKI-1 renal 81.6% | A498 renal 74.9% | CCRF-CEM leukemia 66% | MOLT-4 leukemia 69.8% | SR leukemia 62.8%

Cc1sc2ncnc(Sc3nc4ccccc4[nH]3)c2c1C
active: UO-31 renal -86.2% | TK-10 renal -87.2% | ACHN renal -82.7% | CAKI-1 renal -68.6% | CCRF-CEM leukemia -53.2% | MOLT-4 leukemia -48.4% | SR leukemia -17.3%
inactive: SN12C renal 25% | A498 renal 24.5%

CCOC(=O)c1cc2c(n1Cc1cccc(OC)c1)-c1oncc1CCC2
active: A498 renal 6.51% | CCRF-CEM leukemia 3.19%
inactive: SN12C renal 56.7% | UO-31 renal 16.7% | TK-10 renal 48.1% | ACHN renal 47.3% | CAKI-1 renal 29.6% | MOLT-4 leukemia 35.8% | SR leukemia 10.1%

O=C(Nc1ccc(-c2nc3ccc(NC(=O)c4ccc(Cl)cc4)cc3[nH]2)cc1)c1ccc(Cl)cc1
active: UO-31 renal -5.85% | TK-10 renal -27.9% | ACHN renal 9.32% | CCRF-CEM leukemia 1.27% | MOLT-4 leukemia 3.96% | SR leukemia -24.9%
inactive: SN12C renal 24.5% | CAKI-1 renal 27.2% | A498 renal 58.7%

COc1ccc(Cn2c(Br)c3c(c2-c2cc(OC)c(OC)c(OC)c2)CCc2sc(NC(C)=O)nc2-3)cc1
inactive: SN12C renal 71.9% | UO-31 renal 13.9% | TK-10 renal 70.6% | ACHN renal 53.7% | CAKI-1 renal 44% | A498 renal 21.5% | CCRF-CEM leukemia 16.9% | MOLT-4 leukemia 45.1% | SR leukemia 14.3%

Cc1ccc(Cn2c(N3CCC(C(=O)NCc4cccs4)CC3)nc3ccccc32)cc1
active: CCRF-CEM leukemia 8.48% | SR leukemia -37%
inactive: SN12C renal 87.9% | UO-31 renal 65% | TK-10 renal 95.7% | ACHN renal 98.5% | CAKI-1 renal 89.1% | A498 renal 62.4% | MOLT-4 leukemia 21.6%

COc1cc(C2C3=C(COC3=O)N(CCO)c3cc4c(cc32)CCC4)cc(OC)c1O (stereo not given)
inactive: SN12C renal 33.5% | UO-31 renal 49.7% | TK-10 renal 45% | ACHN renal 42.8% | CAKI-1 renal 21.1% | A498 renal 17.2% | CCRF-CEM leukemia 17.2% | MOLT-4 leukemia 20.6% | SR leukemia 33.1%

CCOc1cccc(/C=N/NC(=O)C(=O)Nc2cccc(C(F)(F)F)c2)c1O
inactive: SN12C renal 30.6% | TK-10 renal 46.1% | ACHN renal 16.6% | A498 renal 55.9% | CCRF-CEM leukemia 14.1% | MOLT-4 leukemia 19.1% | SR leukemia 15.9%
active: UO-31 renal 9.54% | CAKI-1 renal 9.87%

O=S(=O)(c1ccccc1)n1cc2c(c1-c1ccccc1)CCc1sc(Nc3ccccc3)nc1-2
inactive: SN12C renal 77.1% | UO-31 renal 70.4% | TK-10 renal 100% | ACHN renal 77.9% | CAKI-1 renal 75.8% | A498 renal 89.4% | CCRF-CEM leukemia 72.6% | MOLT-4 leukemia 76% | SR leukemia 79.3%
